ChEMBL document CHEMBL3433997, “St. Jude Leishmania screening dataset” (2016)

target: Solute carrier family 2, facilitated glucose transporter member 1 (Homo sapiens) (UniProt P11166); assay: ST_JUDE_LEISH: Cytotoxicity at 2uM final concentration against transgenic Leishmania Mexicana promastigotes LmGLUT1 that are glucose transport deficient and complemented with the human glucose transporter GLUT1. Activity is measured by DNA content using SYBR green in vitro; format: functional
Sequence (P11166 whole entry): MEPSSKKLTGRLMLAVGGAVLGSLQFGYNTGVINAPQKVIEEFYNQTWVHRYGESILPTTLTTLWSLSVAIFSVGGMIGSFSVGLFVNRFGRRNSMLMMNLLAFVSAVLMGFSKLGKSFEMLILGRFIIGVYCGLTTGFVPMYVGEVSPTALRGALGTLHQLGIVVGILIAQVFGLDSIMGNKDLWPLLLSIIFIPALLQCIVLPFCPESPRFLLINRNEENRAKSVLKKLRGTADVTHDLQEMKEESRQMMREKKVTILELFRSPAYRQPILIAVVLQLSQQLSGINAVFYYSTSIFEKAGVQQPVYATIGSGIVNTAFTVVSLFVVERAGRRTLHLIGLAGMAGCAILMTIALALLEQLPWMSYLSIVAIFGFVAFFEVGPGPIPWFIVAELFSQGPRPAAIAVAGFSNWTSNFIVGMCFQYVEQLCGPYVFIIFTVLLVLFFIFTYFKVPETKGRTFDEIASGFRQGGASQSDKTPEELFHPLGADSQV

SMILES	inhibition [%]
Clc1ccc(C=NN=c2cc[nH]c3ccccc23)cc1	9.89
Cc1ccc(-c2ccc3c(c2)C=C(C(=O)NCC2CCN(CC4CCN(C(=O)/C=C/c5ccc(Cl)c(Cl)c5)CC4)CC2)CCC3)cc1	1.1
CCN(CC)c1nc(N)c2c(N)nc3c(c2c1C#N)C(=O)CN3Cc1ccccc1	7.21
Cc1nc(NC(=N)N)nc2cc3c(cc12)CCC3	0.91
Cc1c(F)cc(C(=O)NC2CC2)cc1-c1ccc2c(cnn2S(=O)(=O)c2ccc(F)c(F)c2)c1	5.87
Cc1ccccc1C1CCN(C2CCC(NC(=O)/C=C/c3cccc(Cl)c3F)CC2)CC1 (stereo not given)	3.45
CC1(C)NC(N)=NC(=N)N1OCCCCOc1ccccc1	-2.95
COc1ccc(NC(=O)c2ccc(-c3ccc(-c4cccnc4)cc3)c(C)c2)cc1OCCN(C)C	1.47
CC(C)c1ccc(-c2nc3cc(Cl)cnc3[nH]2)cc1	3.03
CC1CC(C)CN(CC(O)CNC(=O)Nc2ccc(Br)cc2)C1 (stereo not given)	6.62
COc1ccc2[nH]c(C)cc(=NN=Cc3cccc(F)c3)c2c1	5.17
CC(Cc1ccc(NC(=O)c2ccc(CC(C)NCc3ccc(Cl)cc3)cc2)cc1)NCCc1cccc(Cl)c1 (stereo not given)	10.3
CCC(Nc1noc(-c2c(-c3ccccc3)noc2C)n1)c1ccccc1 (stereo not given)	-1.15
CN1CCN(c2cc3c(Nc4ccc5c(cnn5Cc5ccccc5)c4)ncnc3cn2)CC1	1.33
NC1=NC2(CCCCC2)N(OCCCCCCN2C(=O)c3ccccc3C2=O)C(N)=N1	12.9
N=C(N)Nc1nc(CCCCCCCCc2csc(NC(=N)N)n2)cs1	-1.03
CN1CCN(c2ccc(Nc3ncc(Cl)c(Nc4cccnc4C(N)=O)n3)cc2)CC1	84.2
COc1cc2nc(N3CCC(CNC(=O)c4ccc(-c5ccc(C#N)cc5)cc4)CC3)nc(N)c2cc1OC	1.64
COc1ccc(N2CCN(CCCCNC(=O)c3ccc(NC(=O)c4ccc(Cl)cc4)cc3)CC2)c(C)c1	10.4
Cc1ccc(CNC(=O)[C@H](Cc2ccccc2)Nc2cc(C)nc(NCCc3ccc(F)cc3)n2)cc1	5.47

SMILES	inhibition [%]
CS(=O)(=O)N(c1ccc(F)cc1)c1cc(C(=O)N[C@@H](Cc2ccccc2)[C@H](O)CNCc2cccc(C(F)(F)F)c2)cc(N2CCCC2=O)c1	1.67
COc1cc(Nc2ccnc3cc(-c4ccccn4)ccc23)cc(OC)c1OC	5.56
CN(CCCCNC(=O)/C=C/c1ccccc1)C1CC2(CCN(C(=O)OC(C)(C)C)CC2)c2ccccc21 (stereo not given)	3.4
N#Cc1cccc(NC(=O)Nc2cccc(OC3CCN(Cc4ccccc4)CC3)c2)c1	0.82
NC(=O)c1c(Cl)nc2ccccc2c1Cl	4.35
COc1ccc2ccccc2c1CCCCN1CCN(CC(c2ccc(F)cc2)N2CCN(C(C)C)CC2)CC1 (stereo not given)	17.9
Cc1cc(C)cc(NC(=S)NCCCCN2CCN(c3cccc(Cl)c3)CC2)c1	-0.5
COc1cc(-n2c(CN3CCCC3)nc3cc(-c4ccc(Cl)cc4)sc3c2=O)ccc1OCCN1CCCC1	2.99
CN1CCN(CC(=O)Nc2cccc(-c3ccc(-c4nc5cc(C(F)(F)F)ccc5[nH]4)cc3)c2)CC1	0.96
c1ccc2[nH]c(-c3ccc(-c4ccc(CN5CCN(CCN6CCOCC6)CC5)cc4)s3)nc2c1	10.4
CCOC(=O)c1c(C)n(-c2ccc(Cl)cc2)c2ccc(OC(=O)C=Cc3ccccc3)cc12	2.75
Cc1cccc2nc(-c3cccc(-c4ccc(NC(=O)NC5CC5c5ccccc5)cc4)c3)[nH]c12 (stereo not given)	6.4
COC(=O)c1cc(OC)c(OC)cc1NC(=O)NC12CC3CC(CC(C3)C1)C2	4.1
CS(=O)(=O)N(CC(O)Cn1c2ccc(Cl)cc2c2cc(Cl)ccc21)c1ccccc1 (stereo not given)	0.79
CC(C)(C)OC(=O)NCc1ccc(Nc2nnc(-c3cccc(C(=O)NCc4cc(C(F)(F)F)cc(C(F)(F)F)c4)c3)o2)cc1	7.94
CCc1cc(Br)c2c(c1)C(NCCCNc1cc(=O)c3ccccc3[nH]1)CCN2 (stereo not given)	3.82
Fc1ccc2[nH]c(-c3ccc(-c4ccc(CNCCc5ccncc5)cc4)s3)nc2c1	5.54
Cc1cc(N/N=C/c2ccccc2[N+](=O)[O-])c2cc(C(F)(F)F)ccc2n1	-3.14
CNC(=O)c1cc(F)c(F)cc1Nc1nc(Nc2cccc(CS(C)(=O)=O)c2)ncc1Cl	1.41
CCCCNC(=O)[C@@H]1CCCN1C(=O)c1ccc(O)c(-c2ccc(Cl)c(Cl)c2)c1	1.42

target: Hexose transporter 1 (Plasmodium falciparum) (UniProt O97467); assay: ST_JUDE_LEISH: Cytotoxicity at 2uM final concentration against transgenic Leishmania Mexicana promastigotes LmPfHT that are glucose transport deficient and complemented with the Plasmodium falciparum hexose transporter. Activity is measured by DNA content using SYBR green in vitro; format: functional

SMILES	inhibition [%]
Clc1ccc(C=NN=c2cc[nH]c3ccccc23)cc1	8.46
Cc1ccc(-c2ccc3c(c2)C=C(C(=O)NCC2CCN(CC4CCN(C(=O)/C=C/c5ccc(Cl)c(Cl)c5)CC4)CC2)CCC3)cc1	0.59
CCN(CC)c1nc(N)c2c(N)nc3c(c2c1C#N)C(=O)CN3Cc1ccccc1	6.8
Cc1nc(NC(=N)N)nc2cc3c(cc12)CCC3	0.44
Cc1c(F)cc(C(=O)NC2CC2)cc1-c1ccc2c(cnn2S(=O)(=O)c2ccc(F)c(F)c2)c1	5.31
Cc1ccccc1C1CCN(C2CCC(NC(=O)/C=C/c3cccc(Cl)c3F)CC2)CC1 (stereo not given)	1.79
CC1(C)NC(N)=NC(=N)N1OCCCCOc1ccccc1	0.84
COc1ccc(NC(=O)c2ccc(-c3ccc(-c4cccnc4)cc3)c(C)c2)cc1OCCN(C)C	1.09
CC(C)c1ccc(-c2nc3cc(Cl)cnc3[nH]2)cc1	3.85
CC1CC(C)CN(CC(O)CNC(=O)Nc2ccc(Br)cc2)C1 (stereo not given)	5.27
COc1ccc2[nH]c(C)cc(=NN=Cc3cccc(F)c3)c2c1	5.7
CC(Cc1ccc(NC(=O)c2ccc(CC(C)NCc3ccc(Cl)cc3)cc2)cc1)NCCc1cccc(Cl)c1 (stereo not given)	6.78
CCC(Nc1noc(-c2c(-c3ccccc3)noc2C)n1)c1ccccc1 (stereo not given)	2.18
CN1CCN(c2cc3c(Nc4ccc5c(cnn5Cc5ccccc5)c4)ncnc3cn2)CC1	2.08
NC1=NC2(CCCCC2)N(OCCCCCCN2C(=O)c3ccccc3C2=O)C(N)=N1	7.88
N=C(N)Nc1nc(CCCCCCCCc2csc(NC(=N)N)n2)cs1	-0.76
CN1CCN(c2ccc(Nc3ncc(Cl)c(Nc4cccnc4C(N)=O)n3)cc2)CC1	87.3
COc1cc2nc(N3CCC(CNC(=O)c4ccc(-c5ccc(C#N)cc5)cc4)CC3)nc(N)c2cc1OC	1.87
COc1ccc(N2CCN(CCCCNC(=O)c3ccc(NC(=O)c4ccc(Cl)cc4)cc3)CC2)c(C)c1	8.02
Cc1ccc(CNC(=O)[C@H](Cc2ccccc2)Nc2cc(C)nc(NCCc3ccc(F)cc3)n2)cc1	4.28

SMILES	inhibition [%]
CS(=O)(=O)N(c1ccc(F)cc1)c1cc(C(=O)N[C@@H](Cc2ccccc2)[C@H](O)CNCc2cccc(C(F)(F)F)c2)cc(N2CCCC2=O)c1	-0.54
COc1cc(Nc2ccnc3cc(-c4ccccn4)ccc23)cc(OC)c1OC	8.67
CN(CCCCNC(=O)/C=C/c1ccccc1)C1CC2(CCN(C(=O)OC(C)(C)C)CC2)c2ccccc21 (stereo not given)	3.28
N#Cc1cccc(NC(=O)Nc2cccc(OC3CCN(Cc4ccccc4)CC3)c2)c1	0.59
NC(=O)c1c(Cl)nc2ccccc2c1Cl	4.69
COc1ccc2ccccc2c1CCCCN1CCN(CC(c2ccc(F)cc2)N2CCN(C(C)C)CC2)CC1 (stereo not given)	9.64
Cc1cc(C)cc(NC(=S)NCCCCN2CCN(c3cccc(Cl)c3)CC2)c1	-1.31
COc1cc(-n2c(CN3CCCC3)nc3cc(-c4ccc(Cl)cc4)sc3c2=O)ccc1OCCN1CCCC1	2.69
CN1CCN(CC(=O)Nc2cccc(-c3ccc(-c4nc5cc(C(F)(F)F)ccc5[nH]4)cc3)c2)CC1	0.81
c1ccc2[nH]c(-c3ccc(-c4ccc(CN5CCN(CCN6CCOCC6)CC5)cc4)s3)nc2c1	9.34
CCOC(=O)c1c(C)n(-c2ccc(Cl)cc2)c2ccc(OC(=O)C=Cc3ccccc3)cc12	5.54
Cc1cccc2nc(-c3cccc(-c4ccc(NC(=O)NC5CC5c5ccccc5)cc4)c3)[nH]c12 (stereo not given)	3.69
COC(=O)c1cc(OC)c(OC)cc1NC(=O)NC12CC3CC(CC(C3)C1)C2	2.13
CS(=O)(=O)N(CC(O)Cn1c2ccc(Cl)cc2c2cc(Cl)ccc21)c1ccccc1 (stereo not given)	1.45
CC(C)(C)OC(=O)NCc1ccc(Nc2nnc(-c3cccc(C(=O)NCc4cc(C(F)(F)F)cc(C(F)(F)F)c4)c3)o2)cc1	7.58
CCc1cc(Br)c2c(c1)C(NCCCNc1cc(=O)c3ccccc3[nH]1)CCN2 (stereo not given)	2.76
Fc1ccc2[nH]c(-c3ccc(-c4ccc(CNCCc5ccncc5)cc4)s3)nc2c1	4.96
Cc1cc(N/N=C/c2ccccc2[N+](=O)[O-])c2cc(C(F)(F)F)ccc2n1	0.97
CNC(=O)c1cc(F)c(F)cc1Nc1nc(Nc2cccc(CS(C)(=O)=O)c2)ncc1Cl	1.35
CCCCNC(=O)[C@@H]1CCCN1C(=O)c1ccc(O)c(-c2ccc(Cl)c(Cl)c2)c1	0.27
